What was measured:
Assay in all cases: DAPPL (digital affinity profiling via proximity ligation, sequencing); 10 mM Tris-HCl pH 7.5, 50 mM NaCl, 1 mM DTT, 4% glycerol, room temperature, 30 min; GST-TFs on glutathione beads, 16-mer random dsDNA library, 0.1% formaldehyde crosslink after washing; high values mean tight binding
Settings in all cases: protein: recombinant; tags: N-terminal GST; dsDNA, one strand shown
[1] = target: T1, FLI1 (Homo sapiens, UniProt Q01543 1-452)
T1 sequence: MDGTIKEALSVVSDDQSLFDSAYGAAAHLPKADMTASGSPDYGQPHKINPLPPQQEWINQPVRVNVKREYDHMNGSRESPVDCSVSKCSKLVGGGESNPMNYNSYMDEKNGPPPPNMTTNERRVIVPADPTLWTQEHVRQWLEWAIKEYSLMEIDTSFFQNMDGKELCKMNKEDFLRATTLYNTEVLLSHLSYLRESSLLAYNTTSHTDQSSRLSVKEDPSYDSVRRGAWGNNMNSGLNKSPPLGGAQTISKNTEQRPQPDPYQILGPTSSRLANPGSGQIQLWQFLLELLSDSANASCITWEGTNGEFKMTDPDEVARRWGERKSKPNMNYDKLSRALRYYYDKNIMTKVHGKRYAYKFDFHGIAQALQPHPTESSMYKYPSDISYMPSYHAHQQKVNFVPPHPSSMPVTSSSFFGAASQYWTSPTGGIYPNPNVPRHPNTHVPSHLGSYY
Outline: (§1)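 GST fusions of human transcription factors were expressed in yeast and captured with glutathione beads. Once given DNA barcodes and pooled alongside a tag-only sample, they were incubated for 30 min at room temperature with 200 nmole of a random double-stranded 16-mer DNA library in Tris/NaCl/DTT/glycerol buffer, then washed, crosslinked (0.1% formaldehyde), proximity-ligated, PCR-amplified and sequenced on an Illumina NextSeq500. The binding signal of each hexamer is its read frequency for a factor divided by its frequency for the tag-only sample.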

[2] = target: T2, ELK1 (Homo sapiens, UniProt P19419 1-428)
T2 sequence: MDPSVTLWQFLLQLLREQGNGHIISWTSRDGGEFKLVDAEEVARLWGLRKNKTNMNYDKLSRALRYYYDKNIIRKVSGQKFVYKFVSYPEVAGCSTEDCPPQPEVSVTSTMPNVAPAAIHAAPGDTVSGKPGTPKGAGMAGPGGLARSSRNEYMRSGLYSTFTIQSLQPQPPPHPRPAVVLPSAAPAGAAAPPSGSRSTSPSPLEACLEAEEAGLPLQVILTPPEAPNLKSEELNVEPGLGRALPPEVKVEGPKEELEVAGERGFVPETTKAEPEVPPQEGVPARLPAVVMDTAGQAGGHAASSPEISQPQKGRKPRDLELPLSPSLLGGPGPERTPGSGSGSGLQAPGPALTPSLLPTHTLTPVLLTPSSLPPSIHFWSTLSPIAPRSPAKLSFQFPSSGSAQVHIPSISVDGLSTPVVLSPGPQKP
Outline: as §1

[3] = target: T3, GABPA (Homo sapiens, UniProt Q06546 1-454)
T3 sequence: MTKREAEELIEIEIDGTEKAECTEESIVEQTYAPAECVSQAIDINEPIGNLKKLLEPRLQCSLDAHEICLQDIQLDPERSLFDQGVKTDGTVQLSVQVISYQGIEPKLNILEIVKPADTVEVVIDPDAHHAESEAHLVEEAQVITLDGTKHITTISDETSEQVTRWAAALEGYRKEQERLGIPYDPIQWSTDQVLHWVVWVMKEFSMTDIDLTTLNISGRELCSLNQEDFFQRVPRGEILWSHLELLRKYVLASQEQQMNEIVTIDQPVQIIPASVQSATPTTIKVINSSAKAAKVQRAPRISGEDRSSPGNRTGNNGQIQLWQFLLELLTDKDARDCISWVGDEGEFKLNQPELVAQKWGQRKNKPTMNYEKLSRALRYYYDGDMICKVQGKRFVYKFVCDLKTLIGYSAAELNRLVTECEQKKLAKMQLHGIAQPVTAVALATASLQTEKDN
Outline: as §1

[4] = target: T4, ERG (Homo sapiens, UniProt P11308 1-479)
T4 sequence: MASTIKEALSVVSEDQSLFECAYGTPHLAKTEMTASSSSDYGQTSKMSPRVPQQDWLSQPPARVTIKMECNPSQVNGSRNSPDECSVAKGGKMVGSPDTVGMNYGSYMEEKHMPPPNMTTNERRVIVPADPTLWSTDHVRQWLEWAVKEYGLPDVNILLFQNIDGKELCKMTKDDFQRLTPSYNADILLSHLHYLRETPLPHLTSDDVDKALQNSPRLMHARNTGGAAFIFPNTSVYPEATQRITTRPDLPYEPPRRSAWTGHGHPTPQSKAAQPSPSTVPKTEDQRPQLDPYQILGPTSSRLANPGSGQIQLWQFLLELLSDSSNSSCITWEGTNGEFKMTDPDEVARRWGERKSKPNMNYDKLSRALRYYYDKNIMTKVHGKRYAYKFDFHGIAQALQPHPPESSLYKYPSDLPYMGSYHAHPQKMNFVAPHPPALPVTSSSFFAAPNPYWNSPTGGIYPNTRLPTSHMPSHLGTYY
Outline: as §1

[5] = target: ELF1 (Homo sapiens, UniProt P32519 1-619)
Chain of ELF1 (P32519 whole entry): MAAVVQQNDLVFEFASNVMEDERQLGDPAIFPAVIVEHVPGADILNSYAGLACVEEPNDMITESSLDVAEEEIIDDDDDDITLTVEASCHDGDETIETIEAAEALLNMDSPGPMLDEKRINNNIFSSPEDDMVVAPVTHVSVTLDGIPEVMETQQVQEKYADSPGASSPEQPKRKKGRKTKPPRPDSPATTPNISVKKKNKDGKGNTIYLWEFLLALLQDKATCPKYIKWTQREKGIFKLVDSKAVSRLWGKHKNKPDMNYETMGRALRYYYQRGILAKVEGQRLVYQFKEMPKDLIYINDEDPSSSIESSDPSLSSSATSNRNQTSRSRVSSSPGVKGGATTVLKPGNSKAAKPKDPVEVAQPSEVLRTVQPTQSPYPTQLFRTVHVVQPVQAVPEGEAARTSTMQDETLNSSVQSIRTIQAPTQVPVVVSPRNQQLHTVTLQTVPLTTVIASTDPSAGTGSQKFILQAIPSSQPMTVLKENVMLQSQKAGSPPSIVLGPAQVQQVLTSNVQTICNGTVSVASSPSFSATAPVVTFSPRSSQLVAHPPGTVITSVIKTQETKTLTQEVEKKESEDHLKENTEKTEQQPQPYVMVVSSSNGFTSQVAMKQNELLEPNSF
Outline: as §1

[6] = target: T5, EHF (Homo sapiens, UniProt Q9NZC4 1-300)
T5 sequence: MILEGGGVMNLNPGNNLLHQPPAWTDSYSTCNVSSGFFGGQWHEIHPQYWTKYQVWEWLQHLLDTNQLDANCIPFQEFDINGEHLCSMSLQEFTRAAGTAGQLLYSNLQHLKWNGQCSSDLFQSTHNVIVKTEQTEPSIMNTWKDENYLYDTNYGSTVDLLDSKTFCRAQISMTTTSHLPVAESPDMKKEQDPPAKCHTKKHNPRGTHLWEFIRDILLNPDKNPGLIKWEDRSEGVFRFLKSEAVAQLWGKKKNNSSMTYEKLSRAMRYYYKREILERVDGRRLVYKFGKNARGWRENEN
Outline: as §1

[7] = target: SPI1 (Homo sapiens, UniProt P17947 1-270)
Outline: as §1

[8] = target: SPIB (Homo sapiens, UniProt Q01892 1-262)
Chain of SPIB (Q01892 whole entry): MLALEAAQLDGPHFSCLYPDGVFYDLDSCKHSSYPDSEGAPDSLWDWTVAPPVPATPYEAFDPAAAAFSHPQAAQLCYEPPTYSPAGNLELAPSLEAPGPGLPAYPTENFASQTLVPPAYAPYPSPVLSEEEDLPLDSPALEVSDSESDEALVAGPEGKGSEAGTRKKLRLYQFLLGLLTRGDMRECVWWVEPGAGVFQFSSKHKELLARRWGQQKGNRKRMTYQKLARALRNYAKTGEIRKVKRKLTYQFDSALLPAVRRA
Outline: as §1

[9] = target: T6, ELK3 (Homo sapiens, UniProt P41970 1-407)
T6 sequence: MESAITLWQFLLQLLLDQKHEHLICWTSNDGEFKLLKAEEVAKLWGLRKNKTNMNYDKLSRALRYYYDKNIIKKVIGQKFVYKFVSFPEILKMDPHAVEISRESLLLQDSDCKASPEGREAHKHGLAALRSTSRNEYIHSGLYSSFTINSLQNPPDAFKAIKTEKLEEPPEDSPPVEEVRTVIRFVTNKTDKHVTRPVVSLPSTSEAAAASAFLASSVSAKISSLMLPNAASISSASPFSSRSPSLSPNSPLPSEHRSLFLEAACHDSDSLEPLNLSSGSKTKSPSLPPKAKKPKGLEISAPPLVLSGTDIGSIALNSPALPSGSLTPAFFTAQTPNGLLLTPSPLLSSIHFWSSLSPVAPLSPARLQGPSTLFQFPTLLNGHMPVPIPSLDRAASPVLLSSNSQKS
Outline: as §1

TTTTTA
binding signal [1]: 1.23 fold enrichment (6-mer frequency, TF over GST control)
binding signal [2]: 1.2 fold enrichment (6-mer frequency, TF over GST control)
binding signal [3]: 1.23 fold enrichment (6-mer frequency, TF over GST control)
binding signal [4]: 1.25 fold enrichment (6-mer frequency, TF over GST control)
binding signal [5]: 1.35 fold enrichment (6-mer frequency, TF over GST control)
binding signal [6]: 1.37 fold enrichment (6-mer frequency, TF over GST control)
binding signal [7]: 1.47 fold enrichment (6-mer frequency, TF over GST control)
binding signal [8]: 1.37 fold enrichment (6-mer frequency, TF over GST control)
binding signal [9]: 1.3 fold enrichment (6-mer frequency, TF over GST control)
